# Screening results (PubChem)
# Many of the other results were omitted from the sample, so hits are more common in it than they were.
# Pf Dd2 growth: inhibitors of Plasmodium falciparum Dd2 growth. P. falciparum Dd2 growth, SYBR Green, 72 h. Potency, µM (doses to about 28.9 µM), for the others: at the top dose activity, negative = inhibition, most hits filed as inhibitors. actives 4.3% (n = 120,000); active = well fitted inhibition curve with a large enough effect;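 note: plate controls were DMSO vehicle for no effect and reference drug for full effect; nearly all actives have a fitted effect of over 65% in size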
#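 Infected erythrocytes (Dd2, 0.3% parasitemia, 2.5% hematocrit final) are added to compound in RPMI-1640/Albumax II medium, grown 72 h at 37C in low oxygen, then lysed with saponin/Triton-X containing SYBR Green and read by fluorescence.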
# The depositor's hits bear a star; i = inactive; [ ] = dose if it differs, or a comment. Potency is the fitted concentration of half-maximal effect.
SMILES,Pf Dd2 growth
COC(=O)[C@@H]1Cc2c([nH]c3ccccc23)[C@H]2C[C@@H](NCCO)C[C@@H](c3ccc(F)cc3)N21,i
COCCN1CCC(N2CCN(C(=O)c3cc(C)ccc3C)CC2)C1=O (configuration not stated),-9%
Cc1cc(O)c(C(c2ccccc2)N2CCN(C)CC2)c(=O)n1Cc1ccco1 (configuration not stated),50%
CCC(=O)N1CCc2cc(S(=O)(=O)NC(C(=O)NCc3ccccc3Cl)C(C)C)ccc21 (configuration not stated),i
COc1ccc(Cn2c(C(=O)O)c(CNCc3ccc(OC)cc3OC)c3ccc(C)cc32)cc1,6.3µM*
COc1ccc2c(CNCc3ccc(C)o3)c(C(=O)O)n(Cc3ccccc3C)c2c1,-22%
CCc1ccc(-c2nc(CSCC(=O)N3CCN(c4ccc(F)cc4)CC3)c(C)o2)cc1,i
CCN(CC)c1ccc(NC(=O)Cn2c3ncccc3c(=O)n2-c2ccccc2)c(C)c1,7%
COc1ccc(OC)c(C(=O)CN2C(=O)N(c3cc(C)cc(C)c3)S(=O)(=O)c3ccccc32)c1,10µM*
O=C1NCCCCCCN[C@H]2C[C@H](C(=O)N3CCc4ccccc4C3)C[C@@H]12,6.3µM*
c1ccc(-c2cc(CC3(NCC4CC4)COC3)no2)nc1,-3%[44.1 µM]
CCc1nc2c(c(-c3ccc(Cl)cc3)n1)CN(Cc1ccc(N(C)C)cc1)CC2,8.9µM*
Cc1ccc(C)c(CN2C(=O)c3ccccc3S(=O)(=O)c3ccc(C(=O)NCc4ccccc4)cc32)c1,7.1µM*
COc1ccc(C(=O)Nc2ccnn2C2CCN(C(C)=O)CC2)cc1,5%
CC(C)CN1CCNC(=O)C1CC(=O)NCc1cc(Cl)ccc1Cl (configuration not stated),-3%
Cc1cccc(NC(=O)N2CCC(Cc3nc(-c4ccccc4)n[nH]3)CC2)c1,1.6µM*
C=CCn1cc(CN(Cc2ccco2)Cc2cccs2)c(C)n1,-20%
Cc1cccc(CN2C(=O)c3ccccc3S(=O)(=O)c3ccc(C(=O)NCCC4=CCCCC4)cc32)c1,-13%
COc1cc2c(cc1CNCC1(O)CNCCOC1)OCCO2 (configuration not stated),17%
Cc1ccccc1CNC(=O)C1CCN(c2nnc(C)c3c(C)n(-c4ccccc4)nc23)CC1,i
COc1ccc(CN2CCCn3nc(C)c(-c4ccccc4Oc4ccccc4)c32)cc1O,1.3µM*
O=C(NCc1ccccc1)C1CCN(c2cnc3nccnc3c2)CC1,i
Cc1ccc(-c2n[nH]c3c2C(c2cccc(O)c2)N(c2ccc(C(=O)O)cc2)C3=O)cc1 (configuration not stated),21%
c1cncc(CN2CCOC[C@H]2c2ncc(-c3cccnc3)[nH]2)c1,3%[44.1 µM]
COCC(=O)N[C@H]1C[C@@H](Cc2cc(CO)on2)C1(C)C,-6%[44.1 µM]
SMILES,Pf Dd2 growth
CCOCCCNC(=O)N1CCC2(CC1)CC(N(C(=O)c1ccccc1)C1CC1)CCO2 (configuration not stated),i
COc1ccc(CN(Cc2ccco2)c2cnc(S(C)(=O)=O)nc2C(=O)Nc2ccc(C)cc2C)cc1,-1%
Cc1noc(C)c1CCC(=O)NC1CCCc2c1[nH]c1ccc(F)cc21 (configuration not stated),11µM*
c1coc(-c2nc(CNC3CCC4(CCNCC4)CC3)no2)c1,11µM*
CS(=O)(=O)N1CCC(OC2CCN(C(=O)NCc3ccccc3)CC2)CC1,35%
Cn1cnnc1CC1CCN(C(=O)c2cn3ccsc3n2)CC1,14%
Cc1ncnc(N2CCC3(CC2)CC(=O)N(CCCc2ccccc2)C3)c1C,-21%
O=C(NC1CC1)c1ccccc1OC1CN(Cc2cccc(C(F)(F)F)c2)C1,-24%
Cc1cc(C(=O)N2CCCn3nc(CCC(=O)O)cc3C2)c2c(C)noc2n1,-1%
COc1ccc(C(=O)N2CCc3ccc(C(=O)NCc4cccs4)cc32)cc1,-18%
CCOC(=O)C1=C(C)N=C2SC=C(CC(=O)NCC3CCCO3)N2C1c1ccc(Cl)cc1 (configuration not stated),2.2µM*
COc1ccccc1NC(=O)N(Cc1ccc2c(c1)OCO2)C1CCN(Cc2ccccc2)CC1,11µM*
COCCN1CCC2(CCC1=O)CCN(C(=O)Nc1c(C)cccc1C)CC2,22%
Cc1noc([C@@H](C)NS(=O)(=O)c2ccc(Cl)cc2)c1C(=O)O,22%[44.1 µM]
CC(=O)c1ccc(NC(=O)Cn2c(-n3nc(C)cc3C)nc(C)cc2=O)cc1,i
COc1ccc(-c2cc(N3CCCC(NC(=O)c4cc(Cl)ccc4OC)C3)n[nH]2)cc1 (configuration not stated),-10%
CN1C(=O)c2cccn2CC1C(=O)NCc1cc(F)ccc1F (configuration not stated),i
O=C1CCC2(C(=O)NCCc3ccccc3)CCCC=C2N1c1ccccc1 (configuration not stated),i
COCc1cc(C[C@@H]2C[C@H](NC(=O)COc3ccccc3)C2(C)C)no1,-13%[44.1 µM]
COc1ccc(CN2CCOc3nc(-c4cccc(C#N)c4)ncc3C2=O)cc1,i
COc1cccc(-c2cc(-c3ccncc3)c3cncn3c2)c1OC,10µM*
COc1ccc(-c2nc3ccc(C)cn3c2Nc2ccc3c(c2)OCO3)cc1,17%
CC(=O)Nc1cccc(-c2cc(C3=CCOCC3)c3cncn3c2)c1,i
O=C(c1ccncc1)N1CCC(Oc2cccc(F)c2)C1 (configuration not stated),-21%
CS(=O)(=O)N(Cc1cccnc1)C1CN(C(=O)CCC2CCCC2)C1,-22%
SMILES,Pf Dd2 growth
O=C(N[C@H]1CCN2C(=O)N(c3ccc(OC(F)(F)F)cc3)C(=O)[C@@H]2C1)c1cnccn1,-9%[44.1 µM]
O=C(CC[C@H]1NC(=O)c2ccccc2NC1=O)NCCc1ccncc1,6%
Cc1ccc(-c2nc(C(=O)N3CCN(Cc4ccc5c(c4)OCO5)CC3)no2)cc1,11µM*
CCc1nncn1C1CCN(C(=O)c2cccc(Cl)c2)CC1,-12%
Cc1ccn2c(Nc3ccccc3C)c(-c3ccccc3)nc2c1,i
COCCNC(=O)Cc1ccc(N(Cc2cccc(F)c2)C(=O)c2ccco2)cc1,i
COc1ccccc1N1CCN(c2ncc3c(n2)CCN(Cc2ccc(C)s2)C3)CC1,-8%
O=C(NC[C@H]1COCc2nc3ccccc3n21)c1cccnc1,-18%[44.1 µM]
COc1ccc(CN2CCC(CO)(CN3CCCC3)CC2)cc1OC,-14%
COCCn1ncc(N2CCC(NC(=O)c3cc(C)cc(C)c3)CC2)cc1=O,i
Cc1[nH]cnc1CN1CCCC(C(=O)Nc2ccc(-c3cccc(F)c3)cc2)C1 (configuration not stated),10µM*
CN(C)C(=O)c1cccnc1OC1CCN(C(=O)c2ccc(F)cc2)C1 (configuration not stated),4%
COc1ccc(C(=O)Nc2ccc(S(=O)(=O)N(Cc3ccccc3)c3ccccc3)cc2)cc1,87%
COC(=O)c1ccccc1NC(=O)CSc1n[nH]c(C)n1,53%
